Inconclusive results are not listed. Entries that show only a call come without a potency. Active and inactive are the calls of the source. The call rests on the fitted dose curve; in most records, active means well fitted curve in the direction sought with a large enough effect; inconclusive means small, poorly fitted or top-dose-only effect, or effect the other way, or another doubt; inactive means no such curve, though single readings can be large or run the other way.
Target: Pyruvate kinase PKLR (Homo sapiens) (UniProt P30613)
Assay: Secondary LDH Assay for Activators of Human Reticulocyte Pyruvate Kinase: for Probe SAR
Outline: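 LDH-coupled kinetic readout of pyruvate formation: NADH (0.2 mM) fluorescence decline over 3-6 minutes gave initial rates. Reactions held 10 nM hPK-R, 1 uM LDH, 0.1 mM PEP and 4.0 mM ADP at pH 8.0; activation normalized to fructose-bis-phosphate-type EC100.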

Chain of Pyruvate kinase PKLR (Homo sapiens) (P30613 whole entry, looked up): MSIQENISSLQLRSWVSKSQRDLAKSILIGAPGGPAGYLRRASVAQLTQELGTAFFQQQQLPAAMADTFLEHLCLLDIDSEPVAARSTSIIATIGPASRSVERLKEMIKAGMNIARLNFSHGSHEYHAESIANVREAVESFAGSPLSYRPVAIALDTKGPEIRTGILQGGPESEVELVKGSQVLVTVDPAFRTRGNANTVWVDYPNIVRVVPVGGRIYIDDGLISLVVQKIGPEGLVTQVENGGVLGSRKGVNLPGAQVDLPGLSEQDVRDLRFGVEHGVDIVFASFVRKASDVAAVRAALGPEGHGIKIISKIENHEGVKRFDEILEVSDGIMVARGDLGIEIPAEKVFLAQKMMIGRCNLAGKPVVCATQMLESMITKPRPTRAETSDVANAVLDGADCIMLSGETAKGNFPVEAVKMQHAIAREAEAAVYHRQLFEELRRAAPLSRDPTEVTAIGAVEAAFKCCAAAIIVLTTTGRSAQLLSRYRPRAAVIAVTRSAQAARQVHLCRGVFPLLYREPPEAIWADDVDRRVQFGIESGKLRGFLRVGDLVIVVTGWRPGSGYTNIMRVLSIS

Row | SMILES | Potency
1 | Cc1nc(-c2ccc(S(=O)(=O)Nc3ccc(C)c(C)c3)s2)cs1 | inactive
2 | Cc1ccc(-c2nc3cnccn3c2Nc2ccc(C(C)C)cc2)o1 | inactive
3 | O=C1CCc2cc(S(=O)(=O)Nc3cccnc3)ccc2N1 | inactive
4 | Cc1ccc(NS(=O)(=O)c2ccc3c(c2)CCCC(=O)N3)cc1C | inactive
5 | Cc1ccc(NS(=O)(=O)c2cccc(C(=O)O)c2)cc1C | inactive
6 | Cc1ccc(NS(=O)(=O)c2ccc3c(c2)CCC(=O)N3)cc1 | inactive
7 | O=C1c2ccccc2C(=O)N1Cc1ccccc1 | inactive
8 | O=S1(=O)N=C(Oc2ccc(Cl)cc2)c2ccccc21 | inactive
9 | Cc1ccccc1Nc1c(-c2ccc(Cl)s2)nc2ccccn12 | inactive
10 | Cc1cc2c(s1)c1cnn(Cc3ccccc3F)c(=O)c1n2C | inactive
11 | Nc1cccc(S(=O)(=O)N2CCCN(S(=O)(=O)c3ccc4c(c3)OCCO4)CC2)c1 | inactive
12 | CNc1cccc(S(=O)(=O)N2CCN(S(=O)(=O)c3ccc4c(c3)OCCO4)CC2)c1 | inactive
13 | Cc1ccc(NS(=O)(=O)c2ccc(Cl)cc2)cc1C | inactive
14 | O=C1c2ccccc2C(=O)N1c1nccs1 | inactive
15 | COc1ccc(OC2=NS(=O)(=O)c3ccccc32)cc1 | inactive
16 | O=C1c2ccccc2C(=O)N1c1ccc2ncccc2c1 | inactive
17 | O=C1CCc2cc(S(=O)(=O)Nc3ccccc3-c3ccccc3)ccc2N1 | inactive
18 | O=C1c2ccccc2C(=O)N1C1CCCCC1 | inactive
